Results published in the supplement of paper PMC12494721.
Structures can show the parent of a compound that is named as a salt.

Columns and labels:
Conditions in all cases: incubation time: 27 h, anaerobic, 37 °C;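 for the amine columns active = adjusted P below 0.05 in both replicates with a change the same way and a mean fold change under 0.8 or over 1.25; inactive = the rest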
[1] = tested on: Clostridium sporogenes DSM 1664; assay: growth (OD595) fold change vs plate DMSO controls (fold change (ratio)); higher = more growth
Procedure, shortened: (§1)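 The reported measure is growth: the fold change against the median of DMSO controls on the plate. Absorbance at 595 nm from anaerobic 96-well mGAM cultures grown for 27 h at 37 °C was blank-subtracted, corrected for background with 20 µM compound solutions in water, and converted to OD with a calibration factor of 5. Fold changes above 1.5 appear as NA, and values are the mean of 2 biological replicates.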

[2] = tested on: Escherichia coli IAI1; assay: as above
Procedure, shortened: as §1

[3] = tested on: Klebsiella aerogenes DSM 30053; assay: as above
Procedure, shortened: as §1

[4] = tested on: Ruminococcus gnavus DSM 108212; assay: as above
Procedure, shortened: as §1

[5] = tested on: Klebsiella aerogenes DSM 30053; assay: fold change of Histamine concentration vs plate DMSO controls (fold change (ratio)); higher = more amine produced, active = hit call of the paper (significant change in both replicates, either direction)
Procedure, shortened: (§2)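 Amine values are fold changes relative to DMSO-only wells on the same plate. They derive from 27 h, 37 °C anaerobic mGAM cultures of four gut bacterial strains in 80 µL wells, dosed at 20 µM final, or 50 µM final for sweeteners. Extraction of the whole culture, LC–triple-quadrupole MS in dynamic MRM mode, external calibration curves and within-batch drift correction were used, with 2 biological replicates averaged.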

[6] = tested on: Clostridium sporogenes DSM 1664; assay: fold change of Tryptamine concentration vs plate DMSO controls (fold change (ratio)); higher = more amine produced, active = hit call of the paper (significant change in both replicates, either direction)
Procedure, shortened: as §2

[7] = tested on: Ruminococcus gnavus DSM 108212; assay: as above
Procedure, shortened: as §2

[8] = tested on: Escherichia coli IAI1; assay: fold change of Putrescine concentration vs plate DMSO controls (fold change (ratio)); higher = more amine produced, active = hit call of the paper (significant change in both replicates, either direction)
Procedure, shortened: as §2

[9] = tested on: Klebsiella aerogenes DSM 30053; assay: as above
Procedure, shortened: as §2

[10] = tested on: Escherichia coli IAI1; assay: fold change of Cadaverine concentration vs plate DMSO controls (fold change (ratio)); higher = more amine produced, active = hit call of the paper (significant change in both replicates, either direction)
Procedure, shortened: as §2

[11] = tested on: Klebsiella aerogenes DSM 30053; assay: as above
Procedure, shortened: as §2

[12] = tested on: Ruminococcus gnavus DSM 108212; assay: fold change of 2-Phenylethylamine concentration vs plate DMSO controls (fold change (ratio)); higher = more amine produced, active = hit call of the paper (significant change in both replicates, either direction)
Procedure, shortened: as §2

| SMILES | growth [1] | growth [2] | growth [3] | growth [4] | fold change of Histamine concentration [5] | fold change of Tryptamine concentration [6] | fold change of Tryptamine concentration [7] | fold change of Putrescine concentration [8] | fold change of Putrescine concentration [9] | fold change of Cadaverine concentration [10] | fold change of Cadaverine concentration [11] | fold change of 2-Phenylethylamine concentration [12] |
| --- | --- | --- | --- | --- | --- | --- | --- | --- | --- | --- | --- | --- |
| CC(=O)Oc1c(C)cccc1C(=O)O [Cresopirine] (20 µM) | 1.04 | 0.974 | 1.03 | 0.935 | 0.972 (inactive) | 1.06 (inactive) | 0.962 (inactive) | 0.977 (inactive) | 1.02 (inactive) | 0.998 (inactive) | 1.01 (inactive) | 0.945 (inactive) |
| CCN(CC)C(=O)c1cccnc1 [Nikethamide] (20 µM) | 1.07 | 1.01 | 0.998 | 1.13 | 1.02 (inactive) | 1.05 (inactive) | 1.05 (inactive) | 1.06 (inactive) | 1 (inactive) | 1.08 (inactive) | 0.993 (inactive) | 1.08 (inactive) |
| C=C1c2cccc(O)c2C(O)=C2C(=O)[C@]3(O)C(O)=C(C(N)=O)C(=O)[C@@H](N(C)C)[C@@H]3[C@@H](O)[C@H]12 [Methacycline hydrochloride] (20 µM) | 0 | 0.0377 | 0.0637 | 0.836 | 0.0707 (active) | 0.0282 (active) | 0.461 (active) | 0.177 (active) | 0.486 (active) | 0.294 (active) | 0.536 (active) | 0.58 (inactive) |
| C=CCOC(Cn1ccnc1)c1ccc(Cl)cc1Cl (configuration not stated) (20 µM) | 1.09 | 0.991 | 1.02 | 0.883 | 0.976 (inactive) | 1.08 (inactive) | 1 (inactive) | 0.942 (inactive) | 0.941 (inactive) | 0.909 (inactive) | 1.06 (inactive) | 1.07 (inactive) |
| C[C@H]1[C@H](OC(=O)CCC(=O)O)O[C@@H]2O[C@@]3(C)CC[C@H]4[C@H](C)CC[C@@H]1[C@@]24OO3 [Artesunate] (20 µM) | 1.08 | 1.01 | 1.03 | 0.931 | 1.04 (inactive) | 1.05 (inactive) | 0.879 (inactive) | 0.992 (inactive) | 1.01 (inactive) | 0.99 (inactive) | 0.982 (inactive) | 0.834 (inactive) |
| CCCCC(=O)N(Cc1ccc(-c2ccccc2-c2nnn[nH]2)cc1)[C@H](C(=O)O)C(C)C [Valsartan] (20 µM) | 1.14 | 1.19 | 1.08 | 1.06 | 0.913 (inactive) | 1.05 (inactive) | 1.07 (inactive) | 1.17 (inactive) | 0.951 (inactive) | 0.941 (inactive) | 1.05 (inactive) | 1.12 (inactive) |
| Cc1nccn1CC1CCc2c(c3ccccc3n2C)C1=O (configuration not stated) [Ondansetron hydrochloride] (20 µM) | 0.937 | 0.997 | 0.989 | 1.08 | 1.01 (inactive) | 1.03 (inactive) | 1.01 (inactive) | 1.05 (inactive) | 0.978 (inactive) | 1.01 (inactive) | 0.995 (inactive) | 1.01 (inactive) |
| CO[C@@]12[C@H](COC(N)=O)C3=C(C(=O)C(C)=C(N)C3=O)N1C[C@@H]1N[C@@H]12 [Mitomycin C] (20 µM) | 0.678 | 0.0414 | 0.824 | 0.291 | 1.15 (inactive) | 0.394 (active) | 0.153 (active) | 0.663 (inactive) | 0.968 (inactive) | 0.306 (active) | 0.995 (inactive) | 0.15 (active) |
| c1ccc2[nH]c(-c3cscn3)nc2c1 [Tiabendazole] (20 µM) | 1.06 | 0.991 | 0.899 | 0.962 | 1.12 (inactive) | 1.01 (inactive) | 1.02 (inactive) | 0.997 (inactive) | 0.964 (inactive) | 1.04 (inactive) | 0.979 (inactive) | 1.04 (inactive) |
| Cc1c(O)c(=O)n(-c2ccccc2)n1C [Antipyrine, 4-hydroxy] (20 µM) | 1.04 | 1.02 | 1.02 | 0.689 | 0.913 (inactive) | 0.985 (inactive) | 0.987 (inactive) | 1.01 (inactive) | 0.956 (inactive) | 0.973 (inactive) | 1.01 (inactive) | 0.932 (inactive) |
| O=C(O)COC(=O)Cc1ccccc1Nc1c(Cl)cccc1Cl [Aceclofenac] (20 µM) | 1.1 | 1.11 | 1.14 | 0.993 | 0.97 (inactive) | 0.959 (inactive) | 0.984 (inactive) | 1.08 (inactive) | 1.01 (inactive) | 0.962 (inactive) | 1.01 (inactive) | 1.05 (inactive) |
| CC(C)N1CCN(c2ccc(OCC3COC(Cn4cncn4)(c4ccc(Cl)cc4Cl)O3)cc2)CC1 (configuration not stated) [Terconazole] (20 µM) | 1.12 | 1 | 1.01 | 1 | 0.996 (inactive) | 0.976 (inactive) | 1 (inactive) | 1 (inactive) | 0.993 (inactive) | 0.989 (inactive) | 1 (inactive) | 0.977 (inactive) |
| CCC(NC(C)C)C(O)c1ccc(O)c2[nH]c(=O)ccc12 (configuration not stated) [Procaterol hydrochloride] (20 µM) | 1.07 | 1.02 | 1.03 | 1.02 | 1.01 (inactive) | 1.02 (inactive) | 1.1 (inactive) | 0.978 (inactive) | 0.949 (inactive) | 0.922 (inactive) | 1.06 (inactive) | 1.14 (inactive) |
| Cc1ccc(C(=O)c2ccc(CC(=O)O)n2C)cc1 [Tolmetin sodium salt dihydrate] (20 µM) | 1.12 | 0.976 | 1.01 | 0.976 | 1.05 (inactive) | 1 (inactive) | 0.958 (inactive) | 0.949 (inactive) | 1.01 (inactive) | 1 (inactive) | 1 (inactive) | 0.913 (inactive) |
| CC(=O)Nc1ccc(C(=O)O)cc1 [Acedoben] (20 µM) | 1.09 | 1 | 0.977 | 0.997 | 1.02 (inactive) | 0.935 (inactive) | 1.03 (inactive) | 1.01 (inactive) | 1 (inactive) | 1.02 (inactive) | 0.995 (inactive) | 1 (inactive) |
| CC(C)(C)C(O)/C=C/c1ccc2c(c1)OCO2 (configuration not stated) [Stiripentol] (20 µM) | 1.04 | 1.03 | 1 | 0.89 | 1.03 (inactive) | 0.927 (inactive) | 1.04 (inactive) | 1.01 (inactive) | 1.01 (inactive) | 1.03 (inactive) | 0.985 (inactive) | 0.981 (inactive) |
| CN(C)CCC=C1c2ccccc2C=Cc2ccccc21 [Cyclobenzaprine hydrochloride] (20 µM) | 0.862 | 1.01 | 0.985 | 0.869 | 1.06 (inactive) | 1.19 (inactive) | 0.915 (inactive) | 0.987 (inactive) | 1 (inactive) | 1.01 (inactive) | 0.985 (inactive) | 0.921 (inactive) |
| COCC(=O)Nc1c(I)c(C(=O)NCC(O)CO)c(I)c(C(=O)N(C)CC(O)CO)c1I (configuration not stated) [Iopromide] (20 µM) | 1.27 | 1.02 | 1.06 | 1.02 | 1.01 (inactive) | 1.01 (inactive) | 1.11 (inactive) | 1.09 (inactive) | 0.975 (inactive) | 0.989 (inactive) | 1.02 (inactive) | 1.15 (inactive) |
| Cc1ccc(C)c(OCCCC(C)(C)C(=O)O)c1 [Gemfibrozil] (20 µM) | 1.11 | 1.01 | 1.07 | 0.931 | 1.02 (inactive) | 1.01 (inactive) | 1.05 (inactive) | 0.995 (inactive) | 1.02 (inactive) | 0.968 (inactive) | 0.994 (inactive) | 1.03 (inactive) |
| Cc1ncc([N+](=O)[O-])n1CCO [Metronidazole] (20 µM) | 0.00188 | 1.04 | 1.02 | 0.0847 | 0.975 (inactive) | 0.011 (active) | 0.0917 (active) | 0.94 (inactive) | 1.05 (inactive) | 0.997 (inactive) | 1.1 (inactive) | 0.0796 (active) |
| NC(=O)[C@@H]1CCCN1C(=O)[C@H](Cc1c[nH]cn1)NC(=O)[C@@H]1CCC(=O)N1 [Thyrotropin-Releasing Hormone] (20 µM) | 0.956 | 0.979 | 1.02 | 0.996 | 0.966 (inactive) | 0.998 (inactive) | 1 (inactive) | 1.02 (inactive) | 1 (inactive) | 0.999 (inactive) | 1 (inactive) | 0.998 (inactive) |
